Inconclusive results are not listed. Calls of active or inactive are those of the source. Unless noted, the call rests on the fitted dose curve; in most records, active means well fitted curve in the direction sought with a large enough effect in the repeat runs; inconclusive means weak or mixed curves; inactive means no such curve, though single readings can be large; an effect the other way counts as inactive or inconclusive.
Experiments:
[1] = qHTS assay for small molecule agonists of the p53 signaling pathway (AID 651631; calls by dose curve; further: nearly all actives have a fitted effect of over 15% in size)
In short: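 We treat p53RE-bla HCT-116 cells with compounds for 16 h at 37 °C, add LiveBLAzer B/G FRET substrate for 2 h at room temperature, and measure fluorescence intensity.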

[2] = qHTS assay for small molecules that induce genotoxicity in human embryonic kidney cells expressing luciferase-tagged ATAD5 (AID 651632); further: nearly all actives have a fitted effect of over 15% in size
In short: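 Cells were seeded at 2,000 per well, dosed with compound, and incubated 16 hr at 37C in 5% CO2. Luciferase activity was then quantified after a 30 min room-temperature incubation with Amplite.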

[3] = qHTS assay for small molecule agonists of the p53 signaling pathway - cell viability (AID 651633; calls by dose curve;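 further: p53RE-bla HCT reporter cells with a stable beta-lactamase p53 reporter; series mostly up to about 83 µM; nearly all actives have a fitted effect of over 30% in size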)
In short: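 p53RE-bla cells were treated with compound for 16 hours at 37 C. Cytotoxicity was then measured as CellTiter-Glo luminescence after 30 min at room temperature.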

[4] = qHTS assay for small molecules that induce genotoxicity in human embryonic kidney cells expressing luciferase-tagged ATAD5 - cell viability (AID 651634; calls by dose curve; further: nearly all actives have a fitted effect of over 25% in size)
In short: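 Cells (HEK293T, luciferase-tagged ATAD5) are seeded at 2,000 per well, dosed with compound or DMSO vehicle, and incubated 15.5 hr at 37C and 5% CO2. CellTiter-Fluor is added for 30 min before fluorescence is measured.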

[5] = qHTS assay for small molecule disruptors of the mitochondrial membrane potential - cell viability (AID 720634; calls by dose curve;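 further: human HepG2 liver cancer cells; series mostly up to about 83 µM; nearly all actives have a fitted effect of over 20% in size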)
In short: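 Cytotoxicity was measured by ATP quantitation in HepG2 wells that had first been treated with compound for 1 hr and stained with m-MPI dye; CellTiter-Glo incubation was 30 min at room temperature.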

[6] = qHTS assay to test for compound auto fluorescence at 590 nm (red) in HepG2 cells (AID 720674)
In short: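 Seeding: 2,000 HepG2 cells/well, MEM/10% FBS, overnight 37 C. Dosing: compound vs DMSO. Incubation: 1 hr, 37 C, 5% CO2. Read: fluorescence 540 ex/590 em, Rose Bengal sodium as red reference.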

[7] = qHTS assay to test for compound auto fluorescence at 535 nm (green) in HepG2 cells (AID 720675)
[8] = qHTS assay to test for compound auto fluorescence at 460 nm (blue) in HEK293 cells (AID 720678)
In short: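 After cell attachment (4-5 hr, 37C), compounds were pinned onto HEK293 monolayers in 10% dialyzed FBS medium. The blue channel (405/460 nm) was read following overnight culture. Equivalency was calculated against triamterene.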

[9] = qHTS assay to test for compound auto fluorescence at 590 nm (red) in HEK293 cells (AID 720679)
In short: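 Plates of HEK293 cells (10% dialyzed FBS) are treated with 23 nL compound or DMSO vehicle after a 4-5 hr attachment period, incubated overnight at 37C, and read for red fluorescence at 540/590nm.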

[10] = qHTS assay to test for compound auto fluorescence at 535 nm (green) in HEK293 cells (AID 720680)
[11] = qHTS assay to test for compound auto fluorescence at 460 nm (blue) in HEK293 cell free culture (AID 720681)
In short: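 Compounds were added to cell-free DMEM with 10% FBS and fluorescence read directly. The blue channel used 405 nm excitation and 460 nm emission, with triamterene as the reference fluorophore.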

[12] = qHTS assay to test for compound auto fluorescence at 535 nm (green) in HEK293 cell free culture (AID 720682)
In short: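 Green-channel intensity (Ex/Em 485/535 nm) was recorded from compound-treated wells containing only DMEM with 10% FBS. Fluorescein provided the equivalency standard.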

[13] = qHTS assay to test for compound auto fluorescence at 590 nm (red) in HEK293 cell free culture (AID 720683)
In short: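 Cell-free wells of DMEM with 10% FBS received compound, and intrinsic fluorescence was read at excitation/emission 540/590 nm. Values expressed as equivalence to Rose Bengal sodium.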

[14] = qHTS assay to test for compound auto fluorescence at 590 nm (red) in HepG2 cell free culture (AID 720684)
In short: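 Rose Bengal sodium served as the reference for red signal. Test compounds were dispensed into serum-containing MEM (10% FBS) without cells, and plates were read at 540/590 nm.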

[15] = qHTS assay to test for compound auto fluorescence at 460 nm (blue) in HepG2 cell free culture (AID 720685)
In short: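 Cell-free plates of MEM plus 10% FBS received 23 nL compound or DMSO vehicle; blue-channel (405/460 nm) intensity scored against triamterene as reference fluorophore.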

[16] = qHTS assay to test for compound auto fluorescence at 535 nm (green) in HepG2 cell free culture (AID 720686)
[17] = qHTS assay for small molecule disruptors of the mitochondrial membrane potential (AID 720635)
In short: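 HepG2 cells exposed to compound 1 hr at 37C, then Mito-MPS dye 30 min. Ratio read of aggregate (540/590 nm) versus monomer (490/535 nm) fluorescence.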

[18] = qHTS assay to test for compound auto fluorescence at 460 nm (blue) in HepG2 cells (AID 720687)
In short: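 HepG2 cells in MEM with 10% FBS, attached overnight at 37 C, were exposed to compound or DMSO for 1 hr at 37 C, 5% CO2. Blue fluorescence was read at 405/460 nm, with triamterene as reference fluorophore.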

[19] = biological target: Glucocorticoid receptor (Homo sapiens) (UniProt P04150); assay: qHTS assay to identify small molecule agonists of the glucocorticoid receptor (GR) signaling pathway (AID 720691; active means well fitted activation curve with a large enough effect in the signal ratio in the repeat runs, not every such curve was filed as active; the % refers to the signal ratio)
Glucocorticoid receptor (Homo sapiens), sequence (P04150 whole entry, looked up): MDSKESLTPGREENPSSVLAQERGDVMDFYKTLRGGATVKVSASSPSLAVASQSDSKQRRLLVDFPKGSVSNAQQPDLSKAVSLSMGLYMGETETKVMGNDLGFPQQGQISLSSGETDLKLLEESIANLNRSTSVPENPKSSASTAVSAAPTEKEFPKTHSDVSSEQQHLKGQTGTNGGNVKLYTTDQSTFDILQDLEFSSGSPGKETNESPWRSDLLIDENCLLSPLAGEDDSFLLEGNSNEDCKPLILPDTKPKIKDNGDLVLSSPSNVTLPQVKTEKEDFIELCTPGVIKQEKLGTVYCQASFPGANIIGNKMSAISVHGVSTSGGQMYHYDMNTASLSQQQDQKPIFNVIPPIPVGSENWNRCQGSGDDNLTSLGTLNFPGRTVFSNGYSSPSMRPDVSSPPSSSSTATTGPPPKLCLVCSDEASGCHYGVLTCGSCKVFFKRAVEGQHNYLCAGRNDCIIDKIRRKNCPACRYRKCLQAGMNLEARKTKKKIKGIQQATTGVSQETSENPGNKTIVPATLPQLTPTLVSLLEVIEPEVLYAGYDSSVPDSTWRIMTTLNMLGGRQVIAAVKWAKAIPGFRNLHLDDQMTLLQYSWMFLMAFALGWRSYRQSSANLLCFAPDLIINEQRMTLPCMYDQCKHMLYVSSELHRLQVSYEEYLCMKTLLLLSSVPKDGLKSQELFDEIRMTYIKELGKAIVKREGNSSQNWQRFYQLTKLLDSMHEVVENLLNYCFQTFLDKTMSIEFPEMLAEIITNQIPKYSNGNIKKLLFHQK
In short: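 Steps: seed GR-bla HeLa cells, incubate 4 h at 37 C/5% CO2; pin-transfer DMSO-dissolved compounds; incubate 18 h at 37 C; add LiveBLAzer B/G FRET substrate; after 2 h at room temperature, measure fluorescence.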

[20] = biological target: Glucocorticoid receptor (Homo sapiens) (UniProt P04150); assay: qHTS assay to identify small molecule antagonists of the glucocorticoid receptor (GR) signaling pathway (AID 720692; active means well fitted inhibition curve with a large enough effect in the signal ratio in the repeat runs, not every such curve was filed as active; the % refers to the signal ratio)
In short: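 Antagonism was scored as loss of dexamethasone-driven (5 nM final) reporter signal in HeLa cells bearing a glucocorticoid response element–beta-lactamase construct, after 18 h compound exposure at 37 C and 2 h FRET substrate loading.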
On the % scale 0 is the no-effect control and ±100 the full control effect.

CCCCNc1cc(C(=O)O)cc(S(N)(=O)=O)c1Oc1ccccc1
inactive: Potency [1] | Potency [2] | Potency [3] | Potency [4] | Potency [5] | fluorescence, relative to Rose Bengal [6] -0.242% [at 18.6 µM] | fluorescence, % of fluorescein control [7] 0.0391% [at 18.6 µM] | fluorescence, % of triamterene [8] 0.191% [at 18.6 µM] | fluorescence, % of fluorescent control [9] -0.225% [at 18.6 µM] | fluorescence, % of fluorescein [10] -0.0725% [at 18.6 µM] | fluorescence, % of fluorescent control [11] -0.0083% [at 18.6 µM] | activity change [12] -0.0379% [at 18.6 µM] | fluorescence, % of fluorescent control [13] -0.0094% [at 18.6 µM] | fluorescence, % of Rose Bengal [14] 0.449% [at 18.6 µM] | fluorescence, % of fluorescent control [15] -0.0399% [at 18.6 µM] | fluorescence, % of fluorescein control [16] 0.0191% [at 18.6 µM]

COC(=O)C(C)O (stereo not drawn)
inactive: Potency [1] | Potency [2] | Potency [3] | Potency [4] | Potency [5] | Potency [17] | outcome [6] | outcome [7] | outcome [8] | outcome [9] | outcome [11] | outcome [13] | outcome [14] | outcome [15] | outcome [16]

COC(=O)c1ccc2cc(C(=O)OC)ccc2c1
inactive: Potency [1] | Potency [2] | Potency [3] | Potency [4] | Potency [5] | fluorescence, relative to Rose Bengal [6] 0.064% [at 18.6 µM] | fluorescence, % of fluorescein control [7] -0.0327% [at 18.6 µM] | fluorescence, % of triamterene [8] -0.0093% [at 18.6 µM] | fluorescence, % of fluorescent control [9] 0.496% [at 18.6 µM] | fluorescence, % of fluorescein [10] -0.0047% [at 18.6 µM] | fluorescence, % of fluorescent control [11] -0.109% [at 18.6 µM] | activity change [12] -0.0115% [at 18.6 µM] | fluorescence, % of fluorescent control [13] 0.0914% [at 18.6 µM] | fluorescence, % of Rose Bengal [14] 0.0402% [at 18.6 µM] | fluorescence, % of fluorescent control [15] -0.114% [at 18.6 µM] | fluorescence, % of fluorescein control [16] -0.0122% [at 18.6 µM] | fluorescence, % of fluorescent control [18] 0.0678% [at 18.6 µM] | Potency [19] | Potency [20]

CCc1nnc(NS(=O)(=O)c2ccc(N)cc2)s1
inactive: Potency [1] | Potency [2] | Potency [3] | Potency [4] | Potency [5] | outcome [6] | outcome [7] | outcome [8] | outcome [9] | outcome [10] | outcome [11] | outcome [12] | outcome [14] | outcome [15] | outcome [16] | outcome [18]

OCCN1CCN(CCO)CC1
inactive: Potency [1] | Potency [2] | Potency [3] | Potency [4] | Potency [5] | outcome [6] | outcome [7] | outcome [8] | outcome [9] | outcome [10] | outcome [11] | outcome [12] | outcome [13] | outcome [14] | outcome [15] | outcome [16] | Potency [19]

ICCc1ccccc1
inactive: Potency [1] | Potency [2] | Potency [3] | Potency [4] | Potency [5] | outcome [6] | outcome [7] | outcome [8] | outcome [9] | outcome [10] | outcome [11] | outcome [12] | outcome [13] | outcome [14] | outcome [15] | outcome [16] | outcome [18]

C=CCCC=C
inactive: Potency [1] | Potency [2] | Potency [3] | Potency [4] | Potency [5] | outcome [6] | outcome [7] | outcome [8] | outcome [9] | outcome [10] | outcome [11] | outcome [12] | outcome [13] | outcome [14] | outcome [15] | outcome [16] | outcome [18]

COC(=O)c1ccc(OC)cc1
inactive: Potency [1] | Potency [2] | Potency [3] | Potency [4] | Potency [5] | Potency [17] | outcome [6] | outcome [7] | outcome [8] | outcome [9] | outcome [11] | outcome [14] | outcome [15] | outcome [16] | outcome [18] | Potency [19] | Potency [20]

CCc1cc(Cl)c(OC)c(C(=O)NC[C@@H]2CCCN2CC)c1O
inactive: Potency [1] | Potency [2] | Potency [3] | Potency [4] | Potency [5] | outcome [6] | outcome [7] | outcome [8] | outcome [9] | outcome [10] | outcome [11] | outcome [12] | outcome [13] | outcome [14] | outcome [15] | outcome [16] | outcome [18] | Potency [19] | Potency [20]

From PubChem BioAssay (Tox21)
